Measured values: the supplement of paper PMC10981050
Structures can show the parent of a compound that is named as a salt.

Test system: MOLM14
Test: cell viability relative to vehicle control; higher = less cytotoxic
Conditions: 10 µM; SRSF2 genotype: SRSF2 wt/wt
How it was run: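 Each screen used CRISPR-edited mutant and wild-type clones from four leukaemia lines. Compounds were acoustically dispensed at a single 10 µM dose, and CellTiter-Glo luminescence was read after 48 h with the supernatant first removed. Viability was analysed in Genedata Screener and given as percent of the on-plate vehicle control.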

| SMILES | cell viability [%] |
| --- | --- |
| O=C(Nc1cc(Cl)cc2c1[nH]c1cnccc12)c1cccnc1 | 101 |
| Cc1cc(-c2ccc(/N=N/c3ccc4c(S(=O)(=O)O)cc(S(=O)(=O)O)c(N)c4c3O)c(C)c2)ccc1/N=N/c1ccc2c(S(=O)(=O)O)cc(S(=O)(=O)O)c(N)c2c1O [Evans Blue] | 64.7 |
| COc1cc(N2CCN(C)CC2)ccc1Nc1ncc2c(n1)N(C)c1ccccc1C(=O)N2 | 91.3 |
| COc1cc2c(cc1OC)-c1cc3ccc(OC)c(OC)c3c[n+]1CC2 [Palmatine chloride] | 86 |
| C[C@H]1CO[C@@H]2Cn3cc(C(=O)NCc4ccc(F)cc4F)c(=O)c(O)c3C(=O)N12 | 88.8 |
| CN(C)CCc1c[nH]c2ccc(Cn3cncn3)cc12 [Rizatriptan Benzoate (Maxalt)] | 85.6 |
| Cc1ccc(NC(=O)C2(c3ccc4c(c3)OC(F)(F)O4)CC2)nc1-c1cccc(C(=O)O)c1 [VX-809 (Lumacaftor)] | 106 |
| C=CC(=O)Nc1cccc(Nc2nc(Nc3ccc(Oc4ccnc(C(=O)NC)c4)cc3)ncc2F)c1 | 53.4 |
| Cc1cc(Nc2ncc(Cl)c(Nc3ccccc3S(=O)(=O)C(C)C)n2)c(OC(C)C)cc1C1CCNCC1 [Ceritinib (LDK378)] | 0.11 |
| C[C@@H](Oc1cc(-n2cnc3ccc(CN4CCN(C)CC4)cc32)sc1C(N)=O)c1ccccc1C(F)(F)F | 7.12 |
| CC(C)c1onc(-c2c(Cl)cccc2Cl)c1COc1ccc(/C=C/c2cccc(C(=O)O)c2)c(Cl)c1 | 97.3 |
| C[C@@H]1O[C@@H](O[C@H]2[C@H](Oc3cc(O)c(C(=O)CCc4ccc(O)cc4)c(O)c3)O[C@H](CO)[C@@H](O)[C@@H]2O)[C@H](O)[C@H](O)[C@H]1O [Naringin Dihydrochalcone (Naringin DC)] | 104 |
| CC(=O)[C@H]1CC[C@H]2[C@@H]3CCC4=CC(=O)CC[C@]4(C)[C@H]3CC[C@]12C [Progesterone (Prometrium)] | 78.8 |
| CCOc1cc(C=O)ccc1OC(C)=O [Ethyl vanillin acetate] | 98.5 |
| Clc1ccc(CSC(Cn2ccnc2)c2ccc(Cl)cc2Cl)cc1 (stereo not given) [Sulconazole Nitrate] | 44.8 |
| Cc1[nH]c(/C=C2\C(=O)Nc3ccc(S(=O)(=O)Cc4c(Cl)cccc4Cl)cc32)c(C)c1C(=O)N1CCC[C@@H]1CN1CCCC1 | 46.8 |
| CN(C)CCCC1(c2ccc(F)cc2)OCc2cc(C#N)ccc21 (stereo not given) [Citalopram HBr] | 101 |
| Cc1cc(Nc2cc(N)ncn2)c(=O)n2c1C(=O)NC21CCCCC1 | 92 |
| COc1ccc2c(c1O)-c1c(O)c(OC)cc3c1[C@H](C2)[N+](C)(C)CC3 [Magnoflorine] | 100 |
| CN1CCN(c2ccc(Nc3cc(-c4cccc(-n5ccc6cc(C7CC7)cc(F)c6c5=O)c4CO)cn(C)c3=O)nc2)CC1 | 1.57 |

| SMILES | cell viability [%] |
| --- | --- |
| Cc1cccc(C)c1N(CC(=O)Nc1ccc(-c2ncon2)cc1)C(=O)C1CCS(=O)(=O)CC1 [Amenamevir] | 105 |
| O=C1C[C@@H]2[C@@H](CO)[C@H](O)C[C@@H]2O1 [Corey Lactone Diol] | 108 |
| CC(=O)/N=c1/sc(S(N)(=O)=O)nn1C [Methazolamide] | 102 |
| O=C(NCc1ccncc1)C12CC3CC(C1)CC(c1ccc(Cl)cc1)(C3)C2 | 57.4 |
| COc1cc2c(=O)c(-c3ccc(O)cc3)coc2cc1O[C@@H]1O[C@H](CO)[C@@H](O)[C@H](O)[C@H]1O [Glycitin] | 103 |
| O=c1cc(-c2ccccc2)oc2c1ccc1ccccc12 [alpha-Naphthoflavone] | 109 |
| CC(CN(C)C)Oc1nc(Nc2cc3cccc(Cl)c3cn2)cnc1C#N (stereo not given) | 8.7 |
| C[C@@H](Oc1ccc2[nH]nc(/C=C/c3cnn(CCO)c3)c2c1)c1c(Cl)cncc1Cl | 0.16 |
| C1=N/C2=N/c3ccc(OCCN4CCCC4)c(c3)COC/C=C/COCc3cccc(c3)C(=C1)N2 [Pacritinib (SB1518)] | 0.25 |
| C[C@H]1C[C@H]2[C@@H]3CCC4=CC(=O)C=C[C@]4(C)[C@@]3(F)[C@@H](O)C[C@]2(C)[C@@]1(O)C(=O)CO [Betamethasone (Celestone)] | 86 |
| OCCN(CCO)c1nc(N2CCCCC2)c2nc(N(CCO)CCO)nc(N3CCCCC3)c2n1 [Dipyridamole (Persantine)] | 107 |
| CCOc1ccccc1OC(c1ccccc1)C1CNCCO1 (stereo not given) [Reboxetine mesylate] | 95.8 |
| CC(C)n1nccc1-c1ncccc1COc1cccc(O)c1C=O [Voxelotor(GBT440, GTx011)] | 94 |
| Cc1ccc(N(CC2=NCCN2)c2cccc(O)c2)cc1 [Phentolamine Mesylate] | 103 |
| O=C(NO)c1cccc(C(=O)NCCc2ccccc2)c1 | 94.3 |
| O=c1ccn(C2OC(CO)C(O)C2O)c(=O)[nH]1 (stereo not given) | 100 |
| CC1(C)S[C@@H]2[C@H](NC(=O)[C@H](N)c3ccccc3)C(=O)N2[C@H]1C(=O)OCOC(=O)[C@@H]1N2C(=O)C[C@H]2S(=O)(=O)C1(C)C [Sultamicillin] | 102 |
| Cc1cc(OCCCS(C)(=O)=O)cc(C)c1-c1cccc(COc2ccc3c(c2)OC[C@H]3CC(=O)O)c1 | 98.2 |
| CCCC1O[C@@H]2C[C@H]3[C@@H]4CCC5=CC(=O)C=C[C@]5(C)[C@H]4[C@@H](O)C[C@]3(C)[C@]2(C(=O)CO)O1 (stereo not given in full) [Budesonide] | 84 |
| CC(C)n1nc(-c2ccc(NC(=O)Nc3cc(C(F)(F)F)ccc3F)cc2)c2c(N)ncnc21 | 0.7 |
